# FMDV inh – foot and mouth disease virus antiviral activity | AID 1159524 | FMDV antiviral cell-based qHTS | Potency, µM (titrated, usually from 57.9 µM), without a hit: at the top dose activity change, negative = inhibition, hits mostly inhibitors | hit rate 1.2% among 410,000; calls by dose curve; tested in HEK293T cells; further: read-out not given here; nearly all actives have a fitted effect of over 45% in size
# LASV entry inh – Lassa virus entry inhibition; hit rate 1.2% among 300,000; Lassa virus pseudotype entry inhibition, cell reporter; Potency, µM (series often up to 37.9 µM), inactives show at the top dose activity change, negative = inhibition, most hits filed as inhibitors; calls by dose curve; tested in HEK293 cells; further: nearly all actives have a fitted effect of over 50% in size
# Marburg entry inh – Marburg virus entry inhibition; Marburg virus pseudotyped entry inhibition, cell reporter; hit rate 1.8% among 300,000; Potency, µM (titrated, usually from 37.8 µM), for inactives: top-dose activity change, negative = inhibition, usual class: inhibitors; calls by dose curve; tested in HEK293 cells
# HCV inhibitor – HCV inhibition | AID 651820 | Huh7.5.1 HCVcc-Cre infection, luciferase reporter, 44 h | hit rate 3.4% among 340,000 | Potency, µM (titrated, usually from 41.8 µM), without a hit: at the highest dose activity change, negative = inhibition, actives largely listed as inhibitors
#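 Luciferase read-out (15 sec integration) after a 15 min room-temperature substrate step quantifies HCVcc-Cre infection. Cells, 1,000 per well, had compound added 4 h post-plating, then virus at ~0.5 moi, and were cultured 44 h.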
# RE007 growth inh – less growth of the S. pombe RE007 Vpr strain. S. pombe RE007 Vpr strain, BacTiter-Glo ATP luminescence, 24 h. Potency, µM (series often up to 92.2 µM), for the others: at the highest dose activity change, negative = less growth, hits mostly inhibitors. hit rate 0.21% among 360,000. AID 651644; active means well fitted falling curve with a large enough effect; inconclusive means small, poorly fitted or top-dose-only effect; inactive means no such curve, though single readings can be large or run the other way; further: nearly all actives have a fitted effect of over 50% in size
#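 Fission yeast strain RE007, carrying one chromosomally integrated HIV-1 vpr copy, was seeded at OD 0.01 in PMG+AL medium with 23 nL pinned compound. After 24 h at 30 °C and 99% humidity, viability was read by BacTiter-Glo luminescence.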
# Sm TGR block – S. mansoni TGR enzyme inhibition; purified TGR, DTNB reduction, TNB absorbance 405 nm; Q962Y6; hit rate 3% among 360,000; Potency, µM (series often up to 114 µM), inactives show top-dose activity change, negative = inhibition, actives largely listed as inhibitors; AID 485364; further: nearly all actives have a fitted effect of over 60% in size
#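 First, TGR (20 nM dispensed) and NADPH were mixed with compound. Second, a 15 min room-temperature incubation followed. Third, further NADPH and then DTNB were added to start the reaction. Finally, TNB absorbance was monitored kinetically.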
# An asterisk follows results filed as active; ? = inconclusive; . = not tested or not shown; ! = repeats disagree; [ ] = dose if it differs, or a comment. The list is not random: actives were taken first. Their share in the collection is about 7.2%. Unless noted, the call rests on the fitted dose curve; in most records, active means well fitted curve in the direction sought with a large enough effect; inconclusive means small, poorly fitted or top-dose-only effect, or another doubt; inactive means no such curve, though single readings can be large; an effect the other way counts as inactive or inconclusive. On the % scale 0 is the no-effect control and ±100 the full control effect; potency means the concentration at half of the fitted maximal effect.
SMILES,FMDV inh,LASV entry inh,Marburg entry inh,HCV inhibitor,RE007 growth inh,Sm TGR block
Cc1ccc(N(C(=O)c2snc(C(N)=O)c2N)C(C(=O)NC2CCCC2)c2ccco2)cc1 (centres undefined),-15%,?,?,-21%,5%,40µM*
COc1ccc(COn2nnc3ccc(S(=O)(=O)N4CCOCC4)cc32)cc1F,-10%,8%,5%[46.1 µM],10µM*,11%,3%
COc1cc(N/N=C/c2ccc(N(C)C)cc2)ncn1,-19%,.,.,4%,-8%,1%[57.1 µM]
Cc1cc(O)c(C(c2ccccc2)N2CCN(c3ccc(F)cc3)CC2)c(=O)n1Cc1ccco1 (centres undefined),0%,21%[46.1 µM],.,.,.,3.5µM*
O=C1c2ccccc2C(=O)N1CCc1nc2ccccc2c(=O)n1Cc1ccco1,28µM*,-2%,-2%,19%,-10%,35µM*
CCOc1ccc(CNS(=O)(=O)c2cc3c(cc2C)NC(=O)CO3)cc1,15%,-10%[46.1 µM],.,.,.,0%
Cc1ccc(NC(=O)CSc2nc3ccccc3nc2Cc2ccccc2)c(Cl)c1,-17%,1%[46.1 µM],.,.,.,-10%
CC(=O)Oc1ccc(C(=O)Nc2ccc(C3(C#N)CCCC3)cc2)cc1,23%,.,.,14µM*,-18%,-8%
COCCn1c(=O)c(-c2cccs2)nc2cnc(N(C)C)nc21,-16%,.,.,.,.,.
Cc1ccc(C(=O)c2coc3cc([N+](=O)[O-])c(O)c([N+](=O)[O-])c23)cc1,-13%,?,-6%,-3%,1%,50µM*
COc1ccccc1N1CCN(C(=O)c2cnn(-c3cccc(Cl)c3)c2C2CCN(C(=O)OC(C)(C)C)CC2)CC1,?,?,.,.,.,2%
COc1ccccc1Nc1c2c(nc3ccc(NC(=O)c4cccc(OC)c4OC)cc13)CCCC2,?,7.9µM*,?,.,.,7%
CCN(CC)c1ccc(NC(=O)c2cc(OC)cc(OC)c2)c(C)c1,-21%,?,?,?,-28%,-1%
Cc1cc(NC(=O)CCS(=O)(=O)c2nc(-c3ccccc3)cc(C(F)(F)F)n2)no1,25µM*,?,?,10µM*,1%,32µM*
Cc1c(C(=O)Nc2cccc(C(F)(F)F)c2)sc2nc3n(c(=O)c12)CCCC3,18µM*,18%[46.1 µM],.,.,.,-36%
C/C(=N\NC(=O)c1cc(-c2cccnc2)nc2ccccc12)c1ccccc1O,30%,?,10µM*,4µM*,-5%,-6%
O=C1CC(N2CCOCC2)C(=O)N1c1cc(Cl)cc(Cl)c1 (centres undefined),-4%,5%,-6%,13%,11µM*,35µM*
C[C@H]1CN(c2ccccc2)C(=O)[C@H]1CC(=O)Nc1ccc(Br)cc1,.,-4%[46.1 µM],.,.,.,.
COCC(=O)N1CCC[C@@]2(CCN(Cc3nccs3)C2)C1,-16%,.,.,.,.,.
CCCCCCOc1ccc(C2C(=O)N(C3CCCCC3)CC(=O)N2CCCC)cc1 (centres undefined),?,1%[46.1 µM],.,.,.,-1%
COc1c(C2=CC(=O)N(C)C2=O)c2c(n1C)C(=O)c1ccccc1C2=O,-22%,.,.,.,.,.
CCCC(c1nnnn1Cc1ccc(F)cc1)N1CCN(C2CCCCC2)CC1 (centres undefined),-22%,-6%,8.9µM*,-12%,2%,-14%
CN1/C(=C\C(=O)Nc2cccc(Cl)c2)C(C)(C)c2ccccc21,-15%,-27%[46.1 µM],?,32µM*,12%,-2%
COCCCNc1nc(-c2ccc(Cl)cc2)nc2ccccc12,-27%,?,11µM*,13µM*,5%,-1%
O=S(=O)(c1cnc(Cl)c(Cl)c1)N1CCCc2ccccc21,?,?,?,-20%,-1%,?
CC(=O)c1ccc(OCc2cc(C(=O)N3CC[C@@H]4CCCC[C@H]4C3)no2)cc1,-8%,?,?,-26%,-5%,13µM*
CN(C)c1ccc(CNc2ncnc3sccc23)cc1,?,3.5µM*,?,1.8µM*,-10%,6%
Clc1ccc(Nc2nc(-c3ccncc3)cs2)cc1,12%,15%,7.9µM*,?,-9%,.

# Source: PubChem
